# BCR signal inh = blocks chronic active B-cell receptor signaling; Potency, µM (highest dose often 46.1 µM), for inactives: at the top dose activity change, negative = inhibition, hits mostly inhibitors; ABC-DLBCL IkBa-CBG/CBR reporter, luminescence ratio, 4 h; 0.05% of 340,000 active; active = well fitted inhibition curve with a large enough effect in the signal ratio, with a control signal flat, not every such curve was filed as active; inconclusive = small, poorly fitted or top-dose-only effect, or effect the other way, or a change in a side signal; the % refers to the signal ratio;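 also: potency is read from the fitted curve at half-maximal effect; plate controls were basal doxycycline-induced cells for no effect and cells given 10 µM MG132 for full effect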
#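 TMD8 ABC-DLBCL cells carrying doxycycline-inducible green luciferase fused to IkappaBalpha plus unfused red luciferase were exposed to compounds (up to 46 uM) for 4 hrs at 37C. Activity came from the overlap-corrected green/red luminescence ratio.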
# Giardia killer = kills Giardia lamblia | Giardia lamblia trophozoite viability | activity change, % at 7.66 µM, hits read low | 0.15% of 340,000 active; in the data active = activity change below about -80%; inconclusive = between about -30% and that limit;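 also: parasites exposed to compound for two days anaerobically before the ATP read; % is scaled to controls: 0 for no effect and ±100 for the full control effect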
#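 Viability, read as ATP luminescence: trophozoites at 100 cells/well, compound added, 48 hrs anaerobic at 37 deg C, then 15-30 min room-temperature development before reading.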
# Gal4-VP16 FLuc = Gal4-VP16 reporter inhibition counter-screen. Drosophila S2 Gal4-VP16 UAS-luciferase, luminescence, 20 h. Potency, µM (top dose mostly 53.6 µM), without a hit: at the highest dose activity, negative = inhibition, actives largely listed as inhibitors. 3.5% of 310,000 active;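 also: Gal4-VP16 expression switched on by copper sulfate through the metallothionein promoter; potency is read from the fitted curve at half-maximal effect; % is scaled to controls: 0 for no effect and ±100 for the full control effect; nearly all actives have a fitted effect of over 50% in size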
# RORg inh = blocks mouse ROR gamma transcriptional activity | Drosophila S2 Gal4-RORgamma UAS-luciferase reporter, 20 h | Potency, µM (titrated, usually from 53.6 µM), inactives show top-dose activity change, negative = inhibition, most hits filed as inhibitors | 5.4% of 310,000 active | AID 2551; also: potency is read from the fitted curve at half-maximal effect; % is scaled to controls: 0 for no effect and ±100 for the full control effect; nearly all actives have a fitted effect of over 60% in size
# Target sequence (P51450 whole entry, looked up, the tested form may be a part): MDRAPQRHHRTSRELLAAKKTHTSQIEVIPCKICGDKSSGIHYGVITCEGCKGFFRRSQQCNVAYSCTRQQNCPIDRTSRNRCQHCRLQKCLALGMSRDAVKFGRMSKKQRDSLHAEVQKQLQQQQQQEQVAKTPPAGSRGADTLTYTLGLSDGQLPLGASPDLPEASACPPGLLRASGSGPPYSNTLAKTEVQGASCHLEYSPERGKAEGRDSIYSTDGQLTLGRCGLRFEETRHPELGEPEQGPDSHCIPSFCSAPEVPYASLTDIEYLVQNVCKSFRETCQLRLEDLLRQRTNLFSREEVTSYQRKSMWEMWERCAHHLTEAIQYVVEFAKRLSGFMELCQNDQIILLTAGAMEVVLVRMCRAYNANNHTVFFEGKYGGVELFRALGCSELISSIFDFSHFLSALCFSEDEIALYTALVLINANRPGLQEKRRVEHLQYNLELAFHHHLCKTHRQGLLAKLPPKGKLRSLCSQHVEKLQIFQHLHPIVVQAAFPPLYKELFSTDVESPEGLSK
#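 In this cell-based reporter format, copper sulfate (700 uM final) drives Gal4–ROR gamma fusion expression from a metallothionein promoter in Drosophila Schneider cells; compounds preincubated 1 hr, reporter read after 20 hr at ambient temperature.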
# SW480 rerep = induces DNA re-replication in SW480 colon adenocarcinoma cells; AID 624297; SW480 DNA re-replication, Hoechst DNA content imaging, 48 h; 1.8% of 340,000 active; Potency, µM (titrated, usually from 46.1 µM), without a hit: at the top dose re-replication activation, usual class: activators; also: potency is read from the fitted curve at half-maximal effect; % of control where 0% means no effect; nearly all actives have a fitted effect of over 55% in size
#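 Image-based DNA-content assay: after two days of treatment, nuclei were labelled with the DNA dye Hoechst and imaged, and hits were compounds raising the count of nuclei showing high fluorescence intensity.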
# MCF10A rerep = inducers of DNA re-replication in MCF 10A breast cells; 2.9% of 350,000 active; MCF 10A DNA re-replication, Hoechst nuclear intensity, 48 h; Potency, µM (top dose mostly 46.1 µM), inactives show top-dose activity, positive = re-replication, most hits filed as activators; also: potency is read from the fitted curve at half-maximal effect; % of control where 0% means no effect; nearly all actives have a fitted effect of over 50% in size
# The depositor's hits bear a star; ? = inconclusive; . = not tested or not shown; ! = not active in a repeat; [ ] = dose if it differs, or a comment. Compounds with a hit are over-represented: about 8.3% of the library has one in this group of screens. Unless noted, calls follow the shape of the dose curve; as a rule, active = well fitted curve in the direction sought with a large enough effect; inconclusive = small, poorly fitted or top-dose-only effect, or another doubt; inactive = no such curve, though single readings can be large; an effect the other way counts as inactive or inconclusive.
SMILES,BCR signal inh,Giardia killer,Gal4-VP16 FLuc,RORg inh,SW480 rerep,MCF10A rerep
Cc1ccc(C2=NN(C(=O)c3cccs3)C(c3ccccc3O)C2)cc1 (centres undefined),?,3.6,-12.3%,0.2%,?,20.6µM*
C#CCOc1ccc2c(C)cc(=O)oc2c1,?,-4.0,11.2%,?,6.9%,-9.7%
COc1ccc(/C=N\NC(=O)c2ccccc2F)cc1COc1ccc(F)cc1,-3.9%,-16.4,-7.9%,-28.4%,3.1%,5.6%
CCn1c(SC)nc2c(c1=O)SC(C)C2 (centres undefined),?,12.8,3.3%,22.3%,-17.2%,20.6µM*
CC(C)(C)c1ccc(C(=O)NC(=S)NCc2cccnc2)cc1,?,-16.9,-10.9%,-5.4%,?,6.2%
CCCn1nnc(NC(=O)c2ccc(-c3ccccc3)cc2)n1,-6.2%,8.5,28.3%,-2.3%,10.0%,2.3%
CC(Oc1ccc2c(c1)c1ccnc3c4ccccc4c(=O)n2c13)C(=O)NCCN1CCOCC1 (centres undefined),?,12.0,?,-43.0%,?,1.64µM*
C/C(=N\Nc1ccccc1Cl)c1ccc(-n2ccnc2)cc1,-6.9%,-22.2,27.9%,8.91µM*,-7.8%,?
CCN(c1ccccc1)S(=O)(=O)c1cc(C(=O)Nc2ccc(Br)cc2)ccc1F,?,25.2,12.6µM*,17.3%,?,?
Cc1ccccc1NC(=S)NCc1ccc(F)cc1,1.9%,1.1,6.31µM*,7.08µM*,1.2%,-0.7%
CN(C)S(=O)(=O)c1ccc2c(c1)/C(=C/c1cc3c([nH]1)CCCC3)C(=O)N2,?,14.1,.,.,10.3µM*,?
CN(C)S(=O)(=O)c1ccc(C(=O)NC2CC(=O)N(c3ccc4c(c3)OCCO4)C2)cc1 (centres undefined),-13.4%,.,.,.,.,.
Cc1ccc(SCCC(=O)OCC(=O)NCC2CCCCC2)cc1,-3.6%,8.4,-8.7%,-12.6%,0.0%,-0.1%
COCCNC(=O)c1c(CSc2ccc(Cl)cc2)noc1C(=O)NCc1ccccc1,.,33.1,.,.,-4.9%[9.22 µM],?
CCOC(=O)c1c(NC(=S)Nc2cc([N+](=O)[O-])ccc2OC)sc2c1CCCCC2,0.9%,.,3.98µM*,5.62µM*,.,.
CC1CCC(NC(=O)c2ccc(NC(=O)CC3SC(N4CCCC4)=NC3=O)cc2)CC1 (centres undefined),?,5.2,.,.,-61.5%,1.1%
Cc1cc(C)n(-c2nc(NCCC(C)C)c3c4c(sc3n2)COC(C)(C)C4)n1,-15.6%,19.1,-11.6%,0.631µM*,-5.5%,3.1%
CC1CCc2nc(NC(=O)CN3CCN(c4ccccc4)CC3)sc2C1 (centres undefined),3.7%,2.6,4.1%,?,-3.7%,6.9%
COc1ccc(/C=C(\NC(=O)c2ccccc2)C(=O)N/N=C/c2sccc2C)cc1,-0.2%,2.3,22.4µM*,11.2µM*,-4.8%,?
COc1ccc(NC(=O)c2nc(C)c(C3(C)CC(c4ccccc4)=NO3)s2)cc1 (centres undefined),?,-29.2,-1.9%,-21.9%,4.61µM*,3.66µM*
CCOC(=O)Nc1ccc2c(c1)N(C(=O)CN(CC)CC)c1ccccc1CC2,-2.5%,-14.3,4.6%,-9.2%,?,-3.0%
N#CCCN1CCCc2cc(N=Nc3ccc(C(F)(F)F)cc3)ccc21,?,3.5,5.9%,4.5%,?,13.0%
Cc1ccc(OCC(=O)NNC(=S)NC(=O)c2cccs2)c(C)c1,8.6%,-14.7,11.2µM*,10µM*,-4.4%,5.0%
S=c1[nH]cc(Oc2ccc(Cl)cc2Cl)c(=S)[nH]1,.,-5.7,.,.,?,16.4µM*
NC(c1ccccc1)c1ccncc1 (centres undefined),0.2%,23.0,13.9%,-1.4%,-4.9%,4.0%
SMILES,BCR signal inh,Giardia killer,Gal4-VP16 FLuc,RORg inh,SW480 rerep,MCF10A rerep
O=C(c1cccc(F)c1)N1CCC2(CC1)CN(c1ccc(-c3ccccc3)cc1)C2,.,.,15.8µM*,10.7%,.,.
Cc1ccc(S(=O)(=O)N2CCCCC2C)cc1[N+](=O)[O-] (centres undefined),0.8%,-1.9,-14.6%,?,-6.6%,13.5%
CCOC(=O)C1=C(C)c2ccccc2OC1(CC)C(=O)OCC (centres undefined),2.6%,?,2.4%,3.6%,-34.8%,-10.1%
O=C(NC1CCCCCC1)c1c2c(nc3ccccc13)CCN(Cc1ccccc1)C2,-2.1%,7.7,-2.0%,23.2%,6.7%,?
Cc1nc(CNC(=O)CC2C(=O)NCCN2Cc2ccoc2)nc2c1CCCC2 (centres undefined),-2.5%,2.7,0.8%,-0.1%,-9.0%,-1.1%
CCOC(=O)C(c1ccccc1)C(Nc1ccccc1)c1ccccn1 (centres undefined),5.9%,?,11.5%,3.3%,-13.3%,-3.4%
COc1ccc(C(=O)N/N=C/c2ccc(N(C)c3ccccc3)cc2)cc1,.,-25.5,.,.,8.6%,?
COc1ccc(C2=NN(c3ccc(C(=O)O)cc3)C(c3ccc(OC)c(OC)c3)C2)cc1 (centres undefined),?,-13.1,-15.4%,7.08µM*,18.4µM*,3.26µM*
Cc1ccc(CSCC(=O)Nc2cc(S(=O)(=O)N3CCOCC3)ccc2OC(C)C)cc1,4.8%,1.0,.,.,-87.0%,23.3%
Cc1nn2c(COc3ccc(NC(=O)c4ccccc4Cl)cc3)nnc2c2ccccc12,?,0.3,-7.9%,39.4%,8.2µM*,2.91µM*
CCOc1ccc2nc(N=NC3=C(O)CC(C)(C)CC3=O)sc2c1,28.1%,-4.5,3.2%,2.24µM*,32.8%[1.84 µM],-0.2%
COc1cc(OC)cc(C2=NC3(CCC(C)CC3)NC2=S)c1 (centres undefined),?,-6.3,2.0%,1.41µM*,-3.6%,?
Cc1ccc(Cn2cccc2/C=C2/C(=N)N3C=CSC3=NC2=O)cc1,-6.0%,8.3,?,12.6µM*,7.5%,14.3%
Cc1nc2ccc(Br)cn2c1C(=O)N/N=C\c1ccccc1Cl,-4.7%,14.7,?,7.08µM*,?,?
Cn1c(=O)c2c(-c3ccccc3)n(CCCO)cc2n(C)c1=O,4.8%,.,.,.,.,.
Cc1cccc(C(=O)NC(=S)NNC(=O)c2cccs2)c1,?,-14.1,-18.1%,?,.,4.5%
